# Results: PubChem BioAssay AID1159580 (chemical genetic matrix, 2015)
# “And” between values parts separate entries of the source, which are not always exact repeats. Equal entries are not always repeated. Screen size: about 5,500 compounds; about 2,000 (36%) were called active. Inconclusive results (about 18%) are left out. The list shows a part of the results. A number with no mark means an inactive call. No stated cut-off is given here; in the data, active means normalized growth mostly below about 0.91 (no sharp cut-off); inconclusive means no clear call, values can overlap the other calls; inactive means mostly above about 0.92.
# Test: chemical genetic growth profiling, strain panel (AID 1159580);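 further: tested at 20 µM; growth read once vehicle control cultures reached saturation at 30 °C; 1 = growth at the plate median or of vehicle wells; lower values mean less growth of the strain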
# Conditions: S. cerevisiae deletion strains, growth OD
smiles,measurement,setting,value
CN(C)CCCO[C@H]1[C@@H](C(O)CO)OC2OC(C)(C)O[C@@H]21 (some centres not stated),normalized growth,"locus YAL013W, strain DEP1, hits give low values",0.928
same,normalized growth,"locus YAL021C, strain ccr4, hits give low values",1
same,normalized growth,"locus YAL026C, strain drs2, hits give low values",0.98
same,normalized growth,"locus YAL030W, strain snc1, hits give low values",0.98
same,normalized growth,"locus YBL061C, strain skt5, hits give low values",0.98
same,normalized growth,"locus YBR009C, strain hhf1, hits give low values",0.985
same,normalized growth,"locus YBR021W, strain FUR4, hits give low values",0.953
same,normalized growth,"locus YBR023C, strain chs3, hits give low values",0.98
same,normalized growth,"locus YBR171W, strain sec66, hits give low values",0.964
same,normalized growth,"locus YBR229C, strain ROT2, hits give low values",0.993
same,normalized growth,"locus YBR231C, strain swc5, hits give low values",0.992
same,normalized growth,"locus YBR279W, strain paf1, hits give low values",1.01
same,normalized growth,"locus YCL011C, strain gbp2, hits give low values",0.956
same,normalized growth,"locus YCL016C, strain dcc1, hits give low values",0.973
same,normalized growth,"locus YCL029C, strain bik1, hits give low values",0.984
same,normalized growth,"locus YCL061C, strain MRC1, hits give low values",0.987
same,normalized growth,"locus YCL069W, strain vba3, hits give low values",0.996
same,normalized growth,"locus YCR088W, strain abp1, hits give low values",0.994
same,normalized growth,"locus YDL005C, strain med2, hits give low values",0.995
same,normalized growth,"locus YDL035C, strain GPR1, hits give low values",0.946
same,normalized growth,"locus YDL040C, strain nat1, hits give low values",0.995
same,normalized growth,"locus YDL074C, strain BRE1, hits give low values",0.871
same,normalized growth,"locus YDL101C, strain DUN1, hits give low values",0.994
same,normalized growth,"locus YDL134C, strain PPH21, hits give low values",0.991
same,normalized growth,"locus YDL185W, strain tfp1, hits give low values",0.98
same,normalized growth,"locus YDL192W, strain arf1, hits give low values",0.966
same,normalized growth,"locus YDR001C, strain nth1, hits give low values",0.968
same,normalized growth,"locus YDR069C, strain doa4, hits give low values",0.989
same,normalized growth,"locus YDR101C, strain arx1, hits give low values",0.981
same,normalized growth,"locus YDR137W, strain rgp1, hits give low values",0.963
same,normalized growth,"locus YDR150W, strain NUM1, hits give low values",0.995
same,normalized growth,"locus YDR159W, strain sac3, hits give low values",0.982
same,normalized growth,"locus YDR162C, strain NBP2, hits give low values",1.08
same,normalized growth,"locus YDR195W, strain ref2",0.995
same,normalized growth,"locus YDR297W, strain sur2, hits give low values",0.992
same,normalized growth,"locus YDR318W, strain mcm21, hits give low values",0.933
same,normalized growth,"locus YDR334W, strain swr1, hits give low values",0.938
same,normalized growth,"locus YDR335W, strain msn5, hits give low values",0.981
same,normalized growth,"locus YDR388W, hits give low values",0.989
same,normalized growth,"locus YDR392W, strain spt3, hits give low values",0.921
same,normalized growth,"locus YDR502C, strain sam2, hits give low values",0.937
same,normalized growth,"locus YEL003W, strain gim4, hits give low values",0.98
same,normalized growth,"locus YEL037C, strain rad23, hits give low values",0.977
same,normalized growth,"locus YEL061C, strain CIN8 (second series), hits give low values",0.975
same,normalized growth,"locus YEL061C, strain CIN8, hits give low values",0.993
same,normalized growth,"locus YER015W, strain faa2, hits give low values",0.991
same,normalized growth,"locus YER016W, strain bim1, hits give low values",0.999
same,normalized growth,"locus YER110C, hits give low values",0.946
same,normalized growth,"locus YER111C, strain swi4, hits give low values",0.986
same,normalized growth,"locus YER155C, strain BEM2 (second series), hits give low values",0.98
same,normalized growth,"locus YER155C, strain BEM2, hits give low values",1
same,normalized growth,"locus YER167W, strain BCK2, hits give low values",0.915
same,normalized growth,"locus YFR010W, strain ubp6, hits give low values",0.971
same,normalized growth,"locus YGL078C, strain dbp3, hits give low values",1
same,normalized growth,"locus YGL086W, strain mad1, hits give low values",0.926 (active)
same,normalized growth,"locus YGL167C, strain pmr1, hits give low values",0.984
same,normalized growth,"locus YGL173C, strain kem1, hits give low values",0.964
same,normalized growth,"locus YGL227W, strain vid30, hits give low values",0.987
same,normalized growth,"locus YGL240W, strain doc1, hits give low values",1
same,normalized growth,"locus YGL248W, strain PDE1, hits give low values",0.977
same,normalized growth,"locus YGL253W, strain hxk2, hits give low values",0.996
same,normalized growth,"locus YGR078C, strain PAC10, hits give low values",0.907
same,normalized growth,"locus YGR135W, strain pre9, hits give low values",0.929
same,normalized growth,"locus YGR229C, strain SMI1, hits give low values",0.8 (active)
same,normalized growth,"locus YGR252W, strain gcn5, hits give low values",0.849
same,normalized growth,"locus YHR013C, strain ard1, hits give low values",0.973
same,normalized growth,"locus YHR027C, strain rpn1, hits give low values",0.968
same,normalized growth,"locus YHR030C, strain SLT2, hits give low values",0.984 and 0.969
same,normalized growth,"locus YHR079C, strain IRE1 (second series), hits give low values",0.977
same,normalized growth,"locus YHR079C, strain IRE1, hits give low values",0.984
same,normalized growth,"locus YHR094C, strain hxt1, hits give low values",0.986
same,normalized growth,"locus YHR129C, strain ARP1, hits give low values",0.963
same,normalized growth,"locus YHR142W, strain chs7, hits give low values",0.946
same,normalized growth,"locus YHR200W, strain rpn10, hits give low values",0.948
same,normalized growth,"locus YIL066C, strain RNR3, hits give low values",0.951
same,normalized growth,"locus YIL073C, strain SPO22, hits give low values",0.932
same,normalized growth,"locus YIL125W, strain kgd1, hits give low values",0.993
same,normalized growth,"locus YIR030C, strain dcg1, hits give low values",0.986
same,normalized growth,"locus YJL092W, strain hpr5, hits give low values",0.987
same,normalized growth,"locus YJL095W, strain BCK1 (second series), hits give low values",0.993
same,normalized growth,"locus YJL095W, strain BCK1, hits give low values",0.883 and 0.978
same,normalized growth,"locus YJL115W, strain asf1, hits give low values",0.963
same,normalized growth,"locus YJL129C, strain trk1, hits give low values",1.01
same,normalized growth,"locus YJL134W, strain LCB3, hits give low values",0.993
same,normalized growth,"locus YJL154C, strain vps35, hits give low values",0.966
same,normalized growth,"locus YJL164C, strain tpk1, hits give low values",0.998
same,normalized growth,"locus YJL166W, strain qcr8, hits give low values",0.969
same,normalized growth,"locus YJL168C, strain set2, hits give low values",0.985
same,normalized growth,"locus YJL187C, strain SWE1 (second series), hits give low values",0.989
same,normalized growth,"locus YJL187C, strain SWE1, hits give low values",0.994
same,normalized growth,"locus YJR043C, strain POL32, hits give low values",0.85 (active)
same,normalized growth,"locus YJR066W, strain TOR1, hits give low values",0.97
